Results filed as inconclusive are left out. Active and inactive are the calls of the source. Unless noted, calls come from the whole dose curve; as a rule, active = well fitted curve in the direction sought with a large enough effect in the repeat runs; inconclusive = weak or mixed curves; inactive = no such curve, though single readings can be large; an effect the other way counts as inactive or inconclusive.
How the values were obtained:
[1] = qHTS assay for small molecule agonists of the p53 signaling pathway (AID 651631; calls by dose curve; note: nearly all actives have a fitted effect of over 15% in size)
How it was run: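 HCT-116 cells carrying a beta-lactamase reporter under p53 response elements were dosed with compound for 16 h at 37 °C. LiveBLAzer B/G FRET substrate was then added for 2 h at room temperature, and fluorescence intensity was read to detect pathway agonism.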

[2] = qHTS assay for small molecules that induce genotoxicity in human embryonic kidney cells expressing luciferase-tagged ATAD5 (AID 651632); note: nearly all actives have a fitted effect of over 15% in size
How it was run: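 Luminescence read-out: after 16 hr compound exposure at 37C, ATAD5-luciferase HEK293T cells received Amplite, 30 min RT, then CCD imaging. A rise in signal marks genotoxic stress.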

[3] = qHTS assay for small molecule agonists of the p53 signaling pathway - cell viability (AID 651633; calls by dose curve;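 note: p53RE-bla HCT reporter cells with a stable beta-lactamase p53 reporter; series mostly up to about 83 µM; nearly all actives have a fitted effect of over 30% in size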)
How it was run: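 p53RE-bla cells, seeded at 4,000 per well and rested 5 h at 37 C/5% CO2, received compounds in DMSO for 16 h at 37 C. CellTiter-Glo was then added, and luminescence was read after 30 min at room temperature to gauge cytotoxicity.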

[4] = qHTS assay for small molecules that induce genotoxicity in human embryonic kidney cells expressing luciferase-tagged ATAD5 - cell viability (AID 651634; calls by dose curve; note: nearly all actives have a fitted effect of over 25% in size)
How it was run: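 HEK293T ATAD5-luc cells, 2,000/well; compound 15.5 hr, 37C/5% CO2; CellTiter-Fluor 30 min, 37C; fluorescence read.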

[5] = qHTS assay for small molecule disruptors of the mitochondrial membrane potential - cell viability (AID 720634; calls by dose curve;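 note: human HepG2 liver cancer cells; series mostly up to about 83 µM; nearly all actives have a fitted effect of over 20% in size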)
How it was run: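 Luminescence from CellTiter-Glo (ATP content) gave viability in HepG2 cells, read in the same wells as the MMP dye assay after 1 hr compound exposure at 37 C.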

[6] = qHTS assay to test for compound auto fluorescence at 590 nm (red) in HepG2 cells (AID 720674)
How it was run: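 Intrinsic compound fluorescence in the red window (Ex/Em 540/590 nm) is measured in attached HepG2 cells exposed for 1 hr, DMSO vehicle as baseline, benchmarked to Rose Bengal sodium.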

[7] = qHTS assay to test for compound auto fluorescence at 535 nm (green) in HepG2 cells (AID 720675)
[8] = qHTS assay to test for compound auto fluorescence at 460 nm (blue) in HEK293 cells (AID 720678)
How it was run: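 Blue-channel (Ex/Em 405/460 nm) intensity measured in HEK293 cultures after overnight compound exposure at 37C; signal expressed relative to triamterene. Cells plated 2,000 per well in 10% dialyzed FBS medium and allowed 4-5 hr to attach.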

[9] = qHTS assay to test for compound auto fluorescence at 590 nm (red) in HEK293 cells (AID 720679)
How it was run: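 Red-channel autofluorescence (Ex/Em 540/590 nm; Rose Bengal sodium reference) was measured after overnight 37C, 5% CO2 exposure of attached HEK293 cells, 2,000 per well in medium with 10% dialyzed FBS.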

[10] = qHTS assay to test for compound auto fluorescence at 535 nm (green) in HEK293 cells (AID 720680)
[11] = qHTS assay to test for compound auto fluorescence at 460 nm (blue) in HEK293 cell free culture (AID 720681)
How it was run: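 Test compounds were pinned into cell-free culture medium (DMEM with 10% FBS) and fluorescence was read directly at Ex/Em 405/460 nm. Signals were expressed as fluorescence equivalents of triamterene, with DMSO vehicle as control.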

[12] = qHTS assay to test for compound auto fluorescence at 590 nm (red) in HEK293 cell free culture (AID 720683)
How it was run: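 Tox21 10K library compounds were pinned into cell-free DMEM with 10% FBS and fluorescence was read at excitation 540 nm. Activity is expressed as Rose Bengal sodium equivalency.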

[13] = qHTS assay to test for compound auto fluorescence at 590 nm (red) in HepG2 cell free culture (AID 720684)
How it was run: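 Readout: intrinsic compound fluorescence at 590 nm emission after 540 nm excitation, scaled to Rose Bengal sodium. Matrix was cell-free MEM with 10% FBS; DMSO vehicle wells served as control.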

[14] = qHTS assay to test for compound auto fluorescence at 460 nm (blue) in HepG2 cell free culture (AID 720685)
How it was run: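 Cell-free plates of MEM plus 10% FBS received 23 nL compound or DMSO vehicle; blue-channel (405/460 nm) intensity scored against triamterene as reference fluorophore.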

[15] = qHTS assay to test for compound auto fluorescence at 535 nm (green) in HepG2 cell free culture (AID 720686)
[16] = qHTS assay to test for compound auto fluorescence at 460 nm (blue) in HepG2 cells (AID 720687)
How it was run: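 Cells (2,000/well in MEM with 10% FBS) attached overnight at 37 C, then were exposed to compound or DMSO for 1 hr at 37 C, 5% CO2. Fluorescence read at Ex/Em 405/460 nm, expressed as triamterene-equivalent signal.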

[17] = target: Glucocorticoid receptor (Homo sapiens) (UniProt P04150); experiment: qHTS assay to identify small molecule agonists of the glucocorticoid receptor (GR) signaling pathway (AID 720691; active = well fitted activation curve with a large enough effect in the signal ratio in the repeat runs, not every such curve was filed as active; the % refers to the signal ratio)
Glucocorticoid receptor (Homo sapiens), sequence (P04150 whole entry, looked up): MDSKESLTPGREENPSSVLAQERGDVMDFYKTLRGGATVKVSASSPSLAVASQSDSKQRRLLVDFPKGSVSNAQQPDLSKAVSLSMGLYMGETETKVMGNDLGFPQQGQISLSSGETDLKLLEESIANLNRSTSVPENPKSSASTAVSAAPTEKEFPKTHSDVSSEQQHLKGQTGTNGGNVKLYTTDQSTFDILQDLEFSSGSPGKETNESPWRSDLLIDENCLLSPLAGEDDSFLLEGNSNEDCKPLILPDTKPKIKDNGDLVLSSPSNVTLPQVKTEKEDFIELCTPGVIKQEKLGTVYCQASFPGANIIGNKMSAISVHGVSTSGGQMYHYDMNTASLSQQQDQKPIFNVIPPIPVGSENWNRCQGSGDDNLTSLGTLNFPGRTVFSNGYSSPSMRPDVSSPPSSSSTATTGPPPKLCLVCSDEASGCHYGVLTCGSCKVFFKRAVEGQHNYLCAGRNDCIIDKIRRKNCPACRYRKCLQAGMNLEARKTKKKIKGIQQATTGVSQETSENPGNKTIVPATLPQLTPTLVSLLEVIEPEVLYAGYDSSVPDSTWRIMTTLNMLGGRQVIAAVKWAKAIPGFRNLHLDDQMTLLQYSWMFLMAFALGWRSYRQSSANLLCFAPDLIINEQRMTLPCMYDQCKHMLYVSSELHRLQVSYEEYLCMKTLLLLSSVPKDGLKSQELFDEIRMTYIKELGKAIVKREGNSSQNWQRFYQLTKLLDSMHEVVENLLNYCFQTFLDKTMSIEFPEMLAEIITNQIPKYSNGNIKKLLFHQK
How it was run: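 HeLa GR-bla reporter line; cells pre-incubated 4 h, compound in DMSO 18 h at 37 C; LiveBLAzer B/G FRET substrate 2 h RT; fluorescence intensity read-out.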

[18] = target: Glucocorticoid receptor (Homo sapiens) (UniProt P04150); experiment: qHTS assay to identify small molecule antagonists of the glucocorticoid receptor (GR) signaling pathway (AID 720692; active = well fitted inhibition curve with a large enough effect in the signal ratio in the repeat runs, not every such curve was filed as active; the % refers to the signal ratio)
How it was run: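 Read-out: beta-lactamase FRET substrate fluorescence, 2 h at room temperature, in HeLa cells stably carrying a GRE-driven bla reporter. Compounds were co-incubated with 5 nM dexamethasone agonist (final) for 18 h at 37 C.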

[19] = qHTS assay for small molecule disruptors of the mitochondrial membrane potential (AID 720635)
How it was run: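 HepG2 cells (2,000/well) attached overnight at 37C, then took compound for 1 hr at 37C, 5% CO2. Mito-MPS dye was added for 30 min; fluorescence was read at 490/535 nm (monomers) and 540/590 nm (aggregates).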

[20] = qHTS assay to test for compound auto fluorescence at 535 nm (green) in HEK293 cell free culture (AID 720682)
How it was run: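 Green-label autofluorescence (485 nm excitation, 535 nm emission) measured on compound added to cell-free culture medium (DMEM, 10% FBS). Output is expressed relative to fluorescein.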
% is set by controls: 0 for no effect and ±100 for the full control effect.

CCCCCC/C=C/C(=O)OC
inactive: outcome [1] | outcome [2] | outcome [3] | Potency [4] | outcome [5] | outcome [6] | outcome [7] | outcome [8] | outcome [9] | outcome [10] | outcome [11] | outcome [12] | outcome [13] | outcome [14] | outcome [15] | outcome [16] | Potency [17] | outcome [18]

O=Cc1cc2ccccc2o1
inactive: outcome [1] | outcome [2] | outcome [3] | Potency [4] | Potency [19] | outcome [6] | outcome [7] | outcome [8] | outcome [9] | outcome [10] | outcome [11] | outcome [20] | outcome [12] | outcome [13] | outcome [14] | outcome [15] | outcome [16] | Potency [17] | outcome [18]

CCC[C@@H]1C[C@@H](C(=O)N[C@@H]([C@H]2O[C@H](SC)[C@H](O)[C@@H](O)[C@H]2O)[C@@H](C)O)N(C)C1
inactive: outcome [1] | outcome [2] | outcome [3] | Potency [4] | outcome [5] | outcome [6] | outcome [7] | outcome [8] | outcome [9] | outcome [10] | outcome [11] | outcome [12] | outcome [13] | outcome [14] | outcome [15] | outcome [16] | Potency [17] | outcome [18]

CC(Oc1cc(Cl)ccc1Cl)C(=O)O (stereo unspecified)
inactive: outcome [1] | outcome [2] | outcome [3] | Potency [4] | outcome [5] | outcome [6] | outcome [7] | outcome [8] | outcome [9] | outcome [10] | outcome [11] | outcome [20] | outcome [12] | outcome [13] | outcome [14] | outcome [15] | outcome [16] | Potency [17]

CCCCOC(=O)C(C)O (stereo unspecified)
inactive: outcome [1] | outcome [2] | outcome [3] | Potency [4] | outcome [5] | Potency [19] | outcome [6] | outcome [7] | outcome [8] | outcome [9] | outcome [10] | outcome [11] | outcome [20] | outcome [13] | outcome [14] | outcome [15] | outcome [16] | outcome [18]

O=C(O)CCCCCC(=O)O
inactive: outcome [1] | outcome [2] | outcome [3] | Potency [4] | outcome [5] | Potency [19] | outcome [6] | outcome [7] | outcome [8] | outcome [9] | outcome [10] | outcome [11] | outcome [12] | outcome [13] | outcome [14] | outcome [15] | outcome [16] | Potency [17] | outcome [18]

OCC1(CO)COCOC1
inactive: outcome [1] | outcome [2] | outcome [3] | Potency [4] | outcome [5] | outcome [6] | outcome [7] | outcome [8] | outcome [9] | outcome [10] | outcome [11] | outcome [20] | outcome [12] | outcome [13] | outcome [14] | outcome [15] | outcome [16]

CCOc1cccc(N)c1
inactive: outcome [1] | outcome [3] | Potency [4] | outcome [5] | Potency [19] | outcome [6] | outcome [7] | outcome [8] | outcome [9] | outcome [10] | outcome [11] | outcome [20] | outcome [12] | outcome [13] | outcome [14] | outcome [15] | outcome [16]

COC(C)(OC)OC
inactive: outcome [1] | outcome [3] | Potency [4] | outcome [5] | outcome [6] | outcome [7] | outcome [8] | outcome [9] | outcome [10] | outcome [11] | outcome [12] | outcome [13] | outcome [14] | outcome [15] | outcome [16] | Potency [17] | outcome [18]

CCc1occc(=O)c1O
inactive: outcome [1] | outcome [3] | Potency [4] | outcome [6] | outcome [7] | outcome [8] | outcome [9] | outcome [10] | outcome [11] | outcome [20] | outcome [12] | outcome [13] | outcome [14] | outcome [15] | outcome [16] | Potency [17]

C[Si]1(C)O[Si](C)(C)O[Si](C)(C)O[Si](C)(C)O[Si](C)(C)O1
inactive: outcome [1] | outcome [3] | outcome [5] | Potency [19] | outcome [6] | outcome [7] | outcome [8] | outcome [9] | outcome [10] | outcome [11] | outcome [20] | outcome [12] | outcome [13] | outcome [14] | outcome [15] | outcome [16] | Potency [17] | outcome [18]

CCn1cc(C(=O)O)c(=O)c2cnc(N3CCCC3)nc21
inactive: outcome [1] | outcome [3] | Potency [4] | outcome [5] | Potency [19] | fluorescence, relative to Rose Bengal [6] -0.176% [at 18.6 µM] | fluorescence, % of fluorescein control [7] -0.162% [at 18.6 µM] | fluorescence, % of triamterene [8] 0.0274% [at 18.6 µM] | fluorescence, % of fluorescent control [9] -0.164% [at 18.6 µM] | fluorescence, % of fluorescein [10] 0.0361% [at 18.6 µM] | fluorescence, % of fluorescent control [11] 0.169% [at 18.6 µM] | activity change [20] -0.0351% [at 18.6 µM] | fluorescence, % of fluorescent control [12] -0.162% [at 18.6 µM] | fluorescence, % of Rose Bengal [13] 0.682% [at 18.6 µM] | fluorescence, % of fluorescent control [14] 0.141% [at 18.6 µM] | fluorescence, % of fluorescein control [15] -0.0006% [at 18.6 µM] | fluorescence, % of fluorescent control [16] 2.47% [at 18.6 µM] | Potency [17] | outcome [18]

CCCCCc1cccc(=O)o1
inactive: outcome [1] | outcome [3] | Potency [4] | Potency [19] | outcome [6] | outcome [7] | outcome [8] | outcome [9] | outcome [10] | outcome [11] | outcome [20] | outcome [12] | outcome [13] | outcome [14] | outcome [15] | outcome [16]

CCCCCCCCCCCCCCCCCCOCCO
inactive: outcome [1] | outcome [3] | outcome [5] | Potency [19] | fluorescence, relative to Rose Bengal [6] 0.105% [at 18.6 µM] | fluorescence, % of fluorescein control [7] 0.0331% [at 18.6 µM] | fluorescence, % of triamterene [8] -0.176% [at 18.6 µM] | fluorescence, % of fluorescent control [9] -0.175% [at 18.6 µM] | fluorescence, % of fluorescein [10] -0.0578% [at 18.6 µM] | fluorescence, % of fluorescent control [11] -0.0158% [at 18.6 µM] | fluorescence, % of fluorescent control [12] 0.138% [at 18.6 µM] | fluorescence, % of Rose Bengal [13] -0.0112% [at 18.6 µM] | fluorescence, % of fluorescent control [14] 0.0125% [at 18.6 µM] | fluorescence, % of fluorescein control [15] -0.0027% [at 18.6 µM] | fluorescence, % of fluorescent control [16] 0.0321% [at 18.6 µM] | Potency [17]
